The text below walks through data of PubChem BioAssay AID1240 (Sanford-Burnham Center for Chemical Genomics, 2008).

In all, about 50,000 compounds went through this assay and about 800 (1.6%) showed an effect of 50% or more. Many of the other results were omitted from the sample, so strong results are more common in it than they were.

Sequence of Bcl-2-like protein 10 (Homo sapiens) (Q9HD36 whole entry, looked up): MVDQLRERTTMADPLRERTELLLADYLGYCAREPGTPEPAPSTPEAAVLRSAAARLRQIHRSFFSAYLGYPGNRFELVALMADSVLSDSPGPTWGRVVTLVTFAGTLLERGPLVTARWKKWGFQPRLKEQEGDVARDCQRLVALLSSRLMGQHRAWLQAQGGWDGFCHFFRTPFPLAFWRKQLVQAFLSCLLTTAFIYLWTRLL

This assay concerns the target Bcl-2-like protein 10 (Homo sapiens) (UniProt Q9HD36). The experiment in a line: Phenotype converters, Bcl-B/TR3 peptide binding displacement, primary biochemical FP (AID 1240).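 Note: 0% = Bcl-B with tracer peptide and DMSO and 100% = tracer peptide lacking Bcl-B.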 The following applies: GST-Bcl-B / FITC-TR3 peptide fluorescence polarization; stronger effect = higher value; compound at 3.75 mg/L. On the technique in general: Fluorescence polarisation rises when a labelled molecule tumbles more slowly, as on binding a larger partner.
With `Cc1ccc(N2CC(C(=O)Nc3ccccc3Br)CC2=O)cc1` (configuration not stated), the displacement was found to be 11.9%.

`C/C(=C\C(=O)c1ccc(C)cc1)Nc1ccc(I)cc1`: the displacement came out at 7.2%.

Regarding `CCOC(=O)C1=C(C)NC(=O)/C1=C\c1cccs1`, the displacement is 108%.

In the case of `C#CCOc1c(Br)cc(/C=C2\C(=O)NC(=O)N(c3ccc(Cl)cc3)C2=O)cc1OC`, the displacement was found to be -0.6%.

In the case of `N#Cc1c(-c2ccc(Br)cc2)cc(-c2ccco2)c(C#N)c1N`, the displacement is 76.9%.

Consider `CCSc1nnc2n(-c3ccc(OC)cc3)c(=O)c3c4c(sc3n12)CCCC4`, for which the displacement is 119%.

As for `COc1ccc(-c2nc(=S)c3c(n2Cc2ccccc2)CCCC3)cc1`, the displacement stood at 10.1%.

Regarding `O=c1oc2cc([N+](=O)[O-])ccc2nc1/C=C(\O)c1ccc(Br)cc1`, the displacement was found to be 18.6%.

Regarding `Cc1ccc(N2C(=O)c3ccc(C(=O)O)cc3C2=O)c(C)c1`, the displacement stood at 1.6%.

Take `O=C(CC1Nc2ccccc2NC1=O)Nc1cccc(C(=O)O)c1` (configuration not stated): the displacement was -2.4%.

Turning to `CCOC(=O)c1ccc(-c2ccc(/C=C3/SC(=S)N(CC)C3=O)o2)cc1`, the displacement was 31%.

As to `O=C1C2C3C=CC(O3)C2C(=O)N1c1ccccc1I` (configuration not stated), the displacement was 17.8%.

As for `CCOc1cccc(-c2cc(C(=O)Nc3cc(C)ccn3)c3ccccc3n2)c1`, the displacement is 2%.

For `Cc1no[n+]([O-])c1COc1ccccc1/C=C1\N=C(c2ccccc2)OC1=O`, the displacement was -3.2%.

Regarding `Cc1ccc(Nc2ccc([N+](=O)[O-])c3nonc23)cc1`, the displacement was found to be -2.1%.

As for `Cc1ccc(N=Cc2c(O)c([N+](=O)[O-])cc3oc4c(c23)CCCC4)cc1C`, the displacement is -1.4%.

Turning to `O=C(Cc1ccc(Cl)cc1)Nc1ccc2c(c1)OCCO2`, the displacement is 0.4%.

In the case of `CC1(C)Cc2ccccc2C(/C(=N\O)C(=O)c2ccccc2)=N1`, the displacement was 13.1%.

Turning to `O=C1NC(=S)S/C1=C/c1ccc(Oc2ccc(C(F)(F)F)cc2[N+](=O)[O-])c(Cl)c1`, the displacement is 2.8%.

For the molecule `O=c1c2c3c(sc2[nH]c(=S)n1-c1ccccc1)-c1ccccc1CC3`, the displacement worked out at 102%.

As to `O=C(NCc1cccnc1)C(=O)N1CCCCC1`, the displacement was -1.4%.

As for `COc1cccc(/C=N/Nc2nc(-c3ccc(C)cc3)nc3ccccc23)c1O`, the displacement was 3.4%.

Regarding `CN(C)CCCNC(=O)/C=C/c1ccc(Cl)cc1`, the displacement came out at 14%.

On to `C=CCn1c(C)c(/C=C(/C#N)C(=O)Nc2ccc(OC)cc2)c2ccccc21`, for which the displacement was -6.6%.

Consider `COc1cc2nnc(/C=C/C(C)=O)c(-c3ccc(C)o3)c2cc1OC`, for which the displacement was found to be 48%.

On to `COc1ccc(Br)cc1/C=C/C(=O)N1CCN(c2ccc([N+](=O)[O-])cc2)CC1`, for which the displacement was 12.3%.

Regarding `CCOC(=O)C(=C/C=C1/Sc2ccccc2N1C)C(=O)OCC`, the displacement turned out to be 131%.

For the molecule `CCc1ccc(OCC(=O)Nc2ccc(-c3nc4cc(C)c(C)cc4o3)c(O)c2)cc1`, the displacement amounted to 118%.

For the molecule `O=C(Cc1ccc(Cl)cc1)Nc1ccc(Cl)cn1`, the displacement is 8.8%.

In the case of `COC(=O)CN1C(=O)/C(=C/c2ccc(OCc3ccccc3Cl)c(OC)c2)SC1=S`, the displacement worked out at 10.3%.

As to `Cc1ccc(/C=C(\C#N)c2nc(-c3cccc(Br)c3)cs2)o1`, the displacement came to 164%.

In the case of `O=C(Nc1cccc2ccccc12)c1ccc(S(=O)(=O)N2CCCCC2)cc1`, the displacement was -8.9%.

For the molecule `COC(=O)Cn1cc(/C=C2\C(=O)NC(=O)N(c3cc(C)cc(C)c3)C2=O)c2ccccc21`, the displacement worked out at -4.6%.

Regarding `O=C1CS/C(=N/N=C/c2ccc3c(c2)OCO3)N1`, the displacement is -8.7%.

As for `CC(=O)NC1=NC(=O)/C(=C\c2ccc(C(C)(C)C)cc2)S1`, the displacement turned out to be 11.4%.

As to `COC(=O)C1=NN(C(=O)c2ccccc2)C(O)(C(C)(C)C)C1` (configuration not stated), the displacement is -3.6%.

On to `O=[N+]([O-])c1ccccc1C=Nc1cc2c(cc1Br)OCCO2`, for which the displacement was -4.8%.

Turning to `CN1C(=O)NC(=O)/C(=C\c2cc(Cl)c(OCC(=O)O)c(Cl)c2)C1=O`, the displacement is -3.5%.

Take `O=C(CN1C(=O)c2ccc([N+](=O)[O-])cc2C1=O)N1CCCCC1`: the displacement was -9.1%.

On to `O=C1C(C=NCc2ccc3c(c2)OCO3)=C(O)c2ccccc21`, for which the displacement turned out to be 134%.

Turning to `Cc1ccc(C(=O)N2CCC(C(N)=O)CC2)cc1[N+](=O)[O-]`, the displacement was -0.2%.

On to `CN(C)c1ccc(/C=C2\SC(=Nc3ccc(O)cc3)NC2=O)cc1`, for which the displacement was 50.9%.

Take `CN1CCN(Cc2c(O)ccc3cc(-c4ccccn4)c(=O)oc23)CC1`: the displacement came to 25.9%.

As to `O=C(/C=C/c1ccco1)Nc1nc2ccc(Br)cc2s1`, the displacement was found to be 59.2%.

As to `COCCOC(=O)c1ccc(NC(=O)COc2cccc(C)c2C)cc1`, the displacement is 1.9%.

As for `Cc1ccc(/C=C/C(=O)Nc2cccc3ncccc23)o1`, the displacement was 27.1%.

Consider `O=C1NC(=Nc2ccc(O)cc2)S/C1=C\c1ccc(F)cc1`, for which the displacement stood at 7.7%.

Regarding `COc1ccc(C(=O)CC(Nc2ccc([N+](=O)[O-])cc2)c2ccc(Cl)cc2)cc1` (configuration not stated), the displacement was determined as -4.2%.

In the case of `O=C(Cn1c2ccccc2c(=O)c2ccccc21)N/N=C/c1cc([N+](=O)[O-])ccc1N1CCCC1`, the displacement was found to be 73.6%.

On to `COc1ccc(/C(N)=N/OC(=O)c2ccc(C)cc2)cc1`, for which the displacement was -20.8%.

On to `CCOc1cc(/C=C2\C(=O)NC(=O)N(c3cc(C)cc(C)c3)C2=O)cc(Cl)c1O`, for which the displacement was 11.4%.

Regarding `COc1cccc(OC)c1C(=O)NCc1ccc(C)cc1`, the displacement was found to be 2.7%.

`COc1ccc(OCC(O)CN(C)S(=O)(=O)O)cc1` (configuration not stated): the displacement is -6.7%.

Consider `CCCc1[nH]n(-c2nc3ccccc3s2)c(=O)c1C=NCCc1ccccc1`, for which the displacement turned out to be -1%.

For the molecule `CCCCCCCNC1CC(=O)N(c2ccc(Br)cc2)C1=O` (configuration not stated), the displacement was 1.7%.

For the molecule `Cc1cc(/C=C2/SC(=S)NC2=O)c(-c2ccccc2)n1-c1ccccc1`, the displacement came out at 0.7%.

On to `CCCCCCCNc1ccc(NC(=O)c2ccccc2)c2c1C(=O)c1ccccc1C2=O`, for which the displacement amounted to 1.5%.

Regarding `O=Cc1cccc(OCc2ccccc2F)c1`, the displacement is -0.4%.

Regarding `N#CC(C#N)=Cc1cn(CC(=O)Nc2ccccc2)c2ccccc12`, the displacement is -17.6%.

Turning to `O=c1c2c(nc3cc(-c4ccccc4)[nH]n13)CCS2`, the displacement came to -12.6%.

As to `Oc1ccccc1C=Nc1ccc2c(c1)ncn2CCn1cnc2cc(N=Cc3ccccc3O)ccc21`, the displacement is 115%.

As to `O=C(/C=C\c1ccc(-c2cc(Cl)ccc2Cl)o1)c1ccccc1`, the displacement stood at 24.9%.

With `O=C(O)/C=C\C(=O)Nc1ccc(C(=O)c2ccccc2)cc1`, the displacement is 3.2%.

`Cc1cccc(C(C)C)c1NC(=O)COc1ccc(Cl)cc1Cl`: the displacement was 13.3%.

As for `CN1C(=O)C(=Cc2cn(CC(=O)Nc3ccccc3)c3ccccc23)C(=O)N(C)C1=O`, the displacement is -6.8%.

Consider `C=CCN1C(=O)/C(=C\c2ccc(-c3cccc(Cl)c3)o2)SC1=S`, for which the displacement is 1.4%.

`CCOc1ccccc1/C=C/C(=O)c1cccs1`: the displacement amounted to -11.9%.
